From PubChem BioAssay AID1159580 (chemical genetic matrix, 2015)
About 2,000 (36%) of roughly 5,500 compounds were called active. Another 18% or so got no clear call; they are omitted. Cut-off read from the data, not from the text of the source: active = normalized growth mostly below about 0.91 (no sharp cut-off); inconclusive = no clear call, values can overlap the other calls; inactive = mostly above about 0.92. This is one part of the list.

Assay: chemical genetic growth profiling, strain panel (AID 1159580);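 note: tested at 20 µM; growth read once vehicle control cultures reached saturation at 30 °C; 1 = growth at the plate median or of vehicle wells; lower values mean less growth of the strain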
Conditions: S. cerevisiae deletion strains, growth OD

Measured: normalized growth

COC(=O)C(O)[C@H]1C(C)(C)[C@@H](OC(C)=O)[C@@H]2CC3=C4CC(=O)O[C@@H](c5ccoc5)[C@]4(C)CCC3[C@@]1(C)C2=O (some centres not stated)
inactive: locus YBR021W, strain FUR4, stronger effect = lower value 0.99 | locus YBR229C, strain ROT2, stronger effect = lower value 0.996 | locus YCL029C, strain bik1, stronger effect = lower value 1.02 | locus YDL035C, strain GPR1, stronger effect = lower value 0.994 | locus YDL074C, strain BRE1, stronger effect = lower value 0.941 | locus YDL101C, strain DUN1, stronger effect = lower value 1.01 | locus YDL185W, strain tfp1, stronger effect = lower value 1.01 | locus YDL192W, strain arf1, stronger effect = lower value 0.986 | locus YDR101C, strain arx1, stronger effect = lower value 1.01 | locus YDR162C, strain NBP2, stronger effect = lower value 0.963 | locus YDR318W, strain mcm21, stronger effect = lower value 0.989 | locus YDR388W, stronger effect = lower value 1 | locus YDR502C, strain sam2, stronger effect = lower value 1 | locus YER110C, stronger effect = lower value 1 | locus YER155C, strain BEM2, stronger effect = lower value 1.01 | locus YER167W, strain BCK2, stronger effect = lower value 0.986 | locus YGL078C, strain dbp3, stronger effect = lower value 1.01 | locus YGL086W, strain mad1, stronger effect = lower value 0.979 | locus YGL248W, strain PDE1, stronger effect = lower value 0.992 | locus YGR135W, strain pre9, stronger effect = lower value 0.97 | locus YGR252W, strain gcn5, stronger effect = lower value 0.989 | locus YHR079C, strain IRE1 (second series), stronger effect = lower value 1 | locus YHR094C, strain hxt1, stronger effect = lower value 1 | locus YHR129C, strain ARP1, stronger effect = lower value 0.989 | locus YHR200W, strain rpn10, stronger effect = lower value 1 | locus YIL066C, strain RNR3, stronger effect = lower value 0.981 | locus YIL073C, strain SPO22, stronger effect = lower value 1 | locus YIL125W, strain kgd1, stronger effect = lower value 1.01 | locus YIR030C, strain dcg1, stronger effect = lower value 1.01 | locus YJL095W, strain BCK1, stronger effect = lower value 0.915 | locus YJL134W, strain LCB3, stronger effect = lower value 0.995 | locus YJL168C, strain set2, stronger effect = lower value 0.995 | locus YJL187C, strain SWE1 (second series), stronger effect = lower value 0.993 | locus YJR043C, strain POL32, stronger effect = lower value 1.02 | locus YJR075W, strain HOC1, stronger effect = lower value 0.995 | locus YKL009W, strain mrt4, stronger effect = lower value 1.01 | locus YKL068W, stronger effect = lower value 1 | locus YKL085W, strain MDH1 (second series), stronger effect = lower value 0.995 | locus YKL085W, strain MDH1, stronger effect = lower value 0.995 | locus YKL190W, strain CNB1, stronger effect = lower value 0.998 | locus YKR001C, strain vps1, stronger effect = lower value 0.977 | locus YLR039C, strain RIC1, stronger effect = lower value 0.764 | locus YLR058C, strain SHM2, stronger effect = lower value 0.99 | locus YLR102C, strain apc9, stronger effect = lower value 0.993 | locus YLR262C, strain YPT6, stronger effect = lower value 0.805 | locus YLR268W, strain sec22, stronger effect = lower value 0.983 | locus YLR330W, strain CHS5, stronger effect = lower value 0.992 | locus YLR371W, strain rom2, stronger effect = lower value 0.982 | locus YLR418C, strain cdc73, stronger effect = lower value 0.906 | locus YML016C, strain PPZ1, stronger effect = lower value 0.994 | locus YML032C, strain rad52, stronger effect = lower value 1 | locus YML124C, strain tub3, stronger effect = lower value 1 | locus YMR078C, strain ctf18, stronger effect = lower value 0.983 | locus YMR223W, strain ubp8, stronger effect = lower value 0.99 | locus YMR307W, strain GAS1, stronger effect = lower value 0.76 | locus YNL067W, strain RPL9B, stronger effect = lower value 0.991 | locus YNL233W, strain BNI4, stronger effect = lower value 0.984 | locus YNL250W, strain rad50, stronger effect = lower value 1.02 | locus YNL271C, strain bni1, stronger effect = lower value 0.998 | locus YNL298W, strain CLA4, stronger effect = lower value 1.01 | locus YNL307C, strain MCK1, stronger effect = lower value 0.991 | locus YNL322C, strain KRE1, stronger effect = lower value 1 | locus YNR052C, strain pop2, stronger effect = lower value 0.99 | locus YOL012C, strain htz1 0.744 | locus YOL147C, strain pex11, stronger effect = lower value 1 | locus YOR061W, strain CKA2, stronger effect = lower value 0.997 | locus YOR069W, strain VPS5, stronger effect = lower value 0.996 | locus YOR136W, strain idh2, stronger effect = lower value 1.01 | locus YOR144C, strain elg1, stronger effect = lower value 1 | locus YOR184W, strain ser1, stronger effect = lower value 0.965 | locus YOR316C, strain cot1, stronger effect = lower value 1.01 | locus YPL055C, strain LGE1, stronger effect = lower value 1.01 | locus YPR119W, strain clb2, stronger effect = lower value 1 | locus YPR141C, strain kar3, stronger effect = lower value 0.992 | locus YPR163C, strain tif3, stronger effect = lower value 1 | locus YPR167C, strain met16, stronger effect = lower value 1 | strain wtn01, stronger effect = lower value 0.995
